Marburg entry inh: blocks Marburg virus binding to or entry into cells; Marburg virus pseudotyped entry inhibition, cell reporter; Potency, µM (highest dose often 37.8 µM), inactives show at the highest dose activity change, negative = inhibition, actives largely listed as inhibitors; 300,000 tested, 1.8% active; calls by dose curve; tested in HEK293 cells
FMDV antiviral: foot and mouth disease virus antiviral activity; Potency, µM (top dose mostly 57.9 µM), without a hit: at the highest dose activity change, negative = inhibition, usual class: inhibitors; FMDV antiviral cell-based qHTS; AID 1159524; 410,000 tested, 1.2% active; calls by dose curve; tested in HEK293T cells; note: read-out not given here; nearly all actives have a fitted effect of over 45% in size
RE007 growth inh: less growth of the S. pombe RE007 Vpr strain | S. pombe RE007 Vpr strain, BacTiter-Glo ATP luminescence, 24 h | Potency, µM (doses to about 92.2 µM), for the others: at the top dose activity change, negative = less growth, actives largely listed as inhibitors | 360,000 tested, 0.21% active | AID 651644; active = well fitted falling curve with a large enough effect; inconclusive = small, poorly fitted or top-dose-only effect; inactive = no such curve, though single readings can be large or run the other way; note: nearly all actives have a fitted effect of over 50% in size
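Fission yeast strain RE007, carrying one chromosomally integrated HIV-1 vpr copy, was seeded at OD 0.01 in PMG+AL medium with 23 nL pinned compound. After 24 h at 30 °C and 99% humidity, viability was read by BacTiter-Glo luminescence.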
LASV entry inh: blocks Lassa virus binding to or entry into cells; Lassa virus pseudotype entry inhibition, cell reporter; Potency, µM (highest dose often 37.9 µM), for inactives: at the highest dose activity change, negative = inhibition, actives largely listed as inhibitors; 300,000 tested, 1.2% active; AID 540256; calls by dose curve; tested in HEK293 cells; note: nearly all actives have a fitted effect of over 50% in size
HCV inhibitor: HCV inhibition. Huh7.5.1 HCVcc-Cre infection, luciferase reporter, 44 h. Potency, µM (titrated, usually from 41.8 µM), for the others: at the top dose activity change, negative = inhibition, usual class: inhibitors. 340,000 tested, 3.4% active
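1,000 cells/well; 4 h culture; + compound; + HCVcc-Cre (~0.5 moi); 44 h; luciferase substrate, RT 15 min; read 15 sec.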
Sm TGR inh: blocks Schistosoma mansoni thioredoxin glutathione reductase; purified TGR, DTNB reduction, TNB absorbance 405 nm; Q962Y6; Potency, µM (top dose mostly 114 µM), for the others: at the highest dose activity change, negative = inhibition, usual class: inhibitors; AID 485364; 360,000 tested, 3% active; note: nearly all actives have a fitted effect of over 60% in size
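Kinetic colorimetric format: TGR-catalysed, NADPH-driven DTNB reduction monitored via TNB absorbance. Enzyme dispensed at 20 nM; compound exposure 15 min at room temperature before reaction start.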
* = called active by the depositor; ? = inconclusive; nt = not tested or not shown; [ ] = another dose, or the depositor's remark. This is a sample that favours compounds with a hit; in the whole collection about 7.2% have one here. Unless noted, calls come from the whole dose curve; as a rule, active = well fitted curve in the direction sought with a large enough effect; inconclusive = small, poorly fitted or top-dose-only effect, or another doubt; inactive = no such curve, though single readings can be large; an effect the other way counts as inactive or inconclusive. % is set by controls: 0 for no effect and ±100 for the full control effect; potency is the fitted concentration of half-maximal effect.

SMILES | Marburg entry inh | FMDV antiviral | RE007 growth inh | LASV entry inh | HCV inhibitor | Sm TGR inh
CC(=O)NCCNc1nc(-c2cccc(NS(C)(=O)=O)c2)nc2ccccc12 | nt | -10% | nt | nt | nt | nt
Cc1ccc(C(=O)c2c(N)c(-c3nc(-c4ccc5c(c4)OCO5)cs3)c3ccccn23)cc1C | 15%[46.1 µM] | 3% | nt | -11%[46.1 µM] | nt | -14%
COc1ccc(N2C(=O)CC(n3c(CCCCO)nc4ccccc43)C2=O)cc1 (stereo unspecified) | 4% | -27% | ? | 25% | 11% | 8.9µM*
CCCCC1=CC2=CC(=O)C(C)(OC(=O)c3cnc4ccccc4n3)C(=O)C2=CO1 (stereo unspecified) | 11%[14.2 µM] | nt | nt | nt | nt | 35µM*
COc1ccc(N2C(=O)[C@@H]3C[C@H]2CN3Cc2cccn2-c2ccccn2)cc1Cl | nt | -5% | nt | nt | nt | nt
CCOCCN1CCN(C2c3ccccc3CSc3ccccc32)CC1 (stereo unspecified) | 13µM* | -24% | 15% | ? | 22µM* | nt
COc1ccc(CN(C(=O)/C=C/c2ccco2)C2CCS(=O)(=O)C2)cc1OC (stereo unspecified) | nt | -4% | -6% | nt | 11% | 3.5µM*
CCOc1cc(CNC(=O)c2ccc3c(c2)nc2n3CCCCC2)ccc1OC | nt | -8% | nt | 6%[46.1 µM] | nt | -5%
CNc1ccccc1 | nt | -13% | 0% | nt | 28% | -9%
COc1ccccc1CNC(=O)c1oc2ccc(S(=O)(=O)N3CCCCC3)cc2c1C | nt | -23% | nt | ? | nt | 6%
COc1ccc(Cl)cc1-n1c(C)ccc1C | ? | -9% | -1% | 16% | -12% | 50µM*
O=C(Nc1ccc(Cl)cc1C(F)(F)F)c1cc(S(=O)(=O)NCc2ccccc2)ccc1F | nt | 17% | nt | -3%[46.1 µM] | nt | 5%
C#CC[N+](C)(C)CC#Cc1ccc(Cl)cc1 | -3%[46.1 µM] | -2% | 3% | -14% | -20% | 40µM*
c1ccc(CCCN2CCN(CCOC(c3ccccc3)c3ccccc3)CC2)cc1 | 14µM* | ? | -4% | 16µM* | 7.9µM* | nt
CN(C)C(=O)c1ccc(-c2ccc3ncnc(Nc4ccc(F)cc4)c3c2)cc1 | nt | -8% | nt | nt | nt | nt
CC1(C)CC(=O)C(C=NCCN2CCN(C3CC(=O)N(c4ccc(Br)cc4)C3=O)CC2)=C(O)C1 (stereo unspecified) | 1%[46.1 µM] | -23% | ? | -4% | 29% | 50µM*
Cc1ccc(-c2cc(C(F)F)nc(N3CCOCC3)n2)cc1 | ? | -29% | 5% | -5%[46.1 µM] | 5.6µM* | nt
Cc1nc2ccc(S(=O)(=O)NCC(=O)N3CCc4ccccc4C3)cc2s1 | 7% | -15% | 15% | 8% | 3% | -9%
CC(=O)Nc1ccc(NC(=O)c2ccc(CSc3ccccc3)o2)cc1 | 27%[46.1 µM] | 0% | -7% | 18% | 7% | 6%
Cc1c(NC(C)c2ccccc2O)c(=O)n(-c2ccccc2)n1C (stereo unspecified) | -1% | -9% | -10% | -16% | 10% | 40µM*
Cc1cc(C)c(O)c(N)c1 | nt | nt | nt | nt | nt | 3.2µM*
CCCOc1ccc(CCCN=C(N)N)cc1Cl | ? | ? | 3% | 0% | 8.9µM* | 2%
COc1ccc(C2=C/C(=C\c3ccc(OC(C)=O)cc3)C(=O)O2)cc1 | 10%[46.1 µM] | -4% | -29% | -6%[46.1 µM] | -2% | 50µM*
O=C(NC(=S)Nc1ccccc1Cl)c1ccco1 | ? | 59% | -16% | -23% | -7% | 13µM*
Cc1cc(Cl)ccc1C(O)c1ncc(-c2ccc(Cl)cc2)[nH]1 (stereo unspecified) | nt | 14% | -23% | nt | nt | nt
SMILES | Marburg entry inh | FMDV antiviral | RE007 growth inh | LASV entry inh | HCV inhibitor | Sm TGR inh
O=C(Nc1cccnc1)c1ccc(CN2CCc3ccccc3C2)cc1 | -6% | ? | 14% | -30% | 4.5µM* | -2%
CCC1(C2CCN(C(=O)c3ccc(C)c(C)c3)CC2)NC(=O)N(CCc2scnc2C)C1=O (stereo unspecified) | nt | 12% | nt | nt | nt | nt
Cc1cc(C)cc(NC(=O)N2CCN(c3cc(-c4noc(C)n4)ccc3C)CC2)c1 | nt | -22% | nt | -13%[46.1 µM] | nt | -3%
CCN(CC)CCN(C(=O)c1ccco1)c1nc2ccc(Br)cc2s1 | nt | -12% | nt | ? | nt | 36%
C=CC1=C2C=C(C3CC3)N(CCCCO)C=C2C(=O)C(C)(OC(=O)c2ccco2)C1=O (stereo unspecified) | -7%[14.2 µM] | nt | nt | nt | nt | nt
COc1ccc(-c2noc(CSc3nnc(Cc4ccccc4)n3-c3cccc(C)c3)n2)cc1OC | ? | nt | 8% | ? | ? | 3%
CC(C)(C)N=Cc1cc(-c2ccccc2)sc1O | ? | 58% | 17% | 0% | 10µM* | -8%
Cc1ccc(/C(N)=N/OC(=O)c2ccco2)cc1 | ? | -54% | -28% | ? | 9% | 1%
CCOc1ccc(-c2cnc(NCc3cccc(Cl)c3)n2C)cc1 | ? | -8% | nt | -4%[46.1 µM] | nt | -1%
CCCCc1ccc(C2C3=C(CC(C)(C)CC3=O)NC3=C2C(=O)c2ccccc23)cc1 (stereo unspecified) | ? | -9% | 0% | ? | 13µM* | -11%
CCc1ccc2[nH]c3nc(N/N=C/c4ccc(O)cc4O)nnc3c2c1 | 3.5µM* | -18% | 20% | ? | ? | 6%
CCCS(=O)(=O)NC(=O)C1(C)CCCN(C(=O)c2cncc(Br)c2)C1 (stereo unspecified) | nt | -3% | 6% | nt | nt | nt
COc1ccccc1C1C(C(=O)c2cc3ccccc3o2)=C(O)C(=O)N1CCN1CCOCC1 (stereo unspecified) | 3% | 22% | -11% | -3% | -1% | 40µM*
COc1ccc(N2C(=O)CC(N3CCC(c4nc5ccccc5[nH]4)CC3)C2=O)cc1 (stereo unspecified) | 2% | 4% | 40µM* | -3% | 23% | 40µM*
O=C(O)c1ccccc1-c1ccc(/C=C2\SC(=O)N(c3ccccc3)C2=O)o1 | nt | 93% | 1% | nt | 4% | -3%
COc1ccc(N(C(=O)CCl)C(C(=O)NCCc2ccccc2)c2cccs2)cc1 (stereo unspecified) | ? | 16µM* | 28% | ? | 5.6µM* | 10µM*
Cc1ccc(C)c(N2CCN(C(=O)CCS(=O)(=O)c3ccc4c(c3)oc(=O)n4C)CC2)c1 | -19%[46.1 µM] | ? | 9% | -13%[46.1 µM] | -24% | 40µM*
COc1cccc(C2C(C(=O)c3cc4ccccc4o3)=C(O)C(=O)N2CCN2CCOCC2)c1 (stereo unspecified) | 9%[46.1 µM] | 15% | -8% | 1% | 14% | 40µM*
CCn1c(-c2cc(-c3cc(C)ccc3C)nc3ccccc23)n[nH]c1=S | 0% | -18% | -6% | 7% | -1% | 18%
COC(=O)C1=C(c2ccccc2OCc2ccccc2)C[C@@H]2CC[C@H]1N2C(=O)NC1CCN(Cc2ccccc2)CC1 | nt | -12% | -4% | nt | ? | -11%
COC(=O)c1cc2sc(C)cc2n1Cc1ccc(F)cc1Cl | -22%[46.1 µM] | -11% | nt | nt | nt | 19%
CCOCC(=O)Nc1nc2ccc(OCC)cc2s1 | ? | 29% | -1% | ? | -23% | ?
